From PubChem BioAssay AID720597 (Broad Institute, 2013)
Measured potencies and affinities stand elsewhere. The source made the active and inactive calls.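 Rule for the calls: active = fitted half-maximal dose no more than twice the top valid tested dose, for compounds that lower signal; inconclusive = fit invalid, or curve flat with activity between -70 and -30; inactive = potency past limit, curve flat within ±30, or signal increasing.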

molecular target: NAD-dependent protein deacylase sirtuin-5, mitochondrial (Homo sapiens) (UniProt Q9NXA8); experiment: SIRT5 deacylase inhibitors, dose response, biochemical, fluorescence imaging, cherry-pick, set 6 (AID 720597); details: Purified SirT5, succinyl-peptide-AMC/trypsin fluorescence; series mostly up to 15 µM;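 note: lower AMC signal can also come from blocking the trypsin step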
Sequence (Q9NXA8 whole entry, looked up): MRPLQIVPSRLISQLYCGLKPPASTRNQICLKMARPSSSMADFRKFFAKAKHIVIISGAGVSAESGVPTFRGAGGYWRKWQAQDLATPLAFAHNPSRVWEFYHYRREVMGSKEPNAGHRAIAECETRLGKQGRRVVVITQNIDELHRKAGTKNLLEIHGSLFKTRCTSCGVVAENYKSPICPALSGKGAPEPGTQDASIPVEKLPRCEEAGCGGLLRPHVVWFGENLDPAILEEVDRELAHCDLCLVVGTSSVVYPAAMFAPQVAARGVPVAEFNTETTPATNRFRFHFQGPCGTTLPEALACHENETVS

outcome, inactive:
O=C(CCN1CCCCC1)N[C@@H]1CC[C@@H](CC(=O)N2CCC(Cc3ccccc3)CC2)O[C@@H]1CO, C[C@@H]1CN([C@H](C)CO)C(=O)c2cc(NS(=O)(=O)c3ccccc3)ccc2O[C@@H](C)CCCCO[C@H]1CN(C)Cc1ccc(C(F)(F)F)cc1, COc1ccc(NC(=O)Nc2ccc3c(c2)C(=O)N([C@@H](C)CO)C[C@H](C)[C@H](CN(C)Cc2ccc(Cl)c(Cl)c2)O3)cc1, CCCNC(=O)N1[C@@H](CO)[C@@H](c2ccccc2)C12CN(C(=O)CC1CC1)C2, COc1ccc([Si](C)(C)[C@H]2[C@H](CCn3cc([C@H](O)c4ccccc4)nn3)O[C@@]3(C(=O)N(Cc4cccc(N5CCOC5=O)c4)c4ccccc43)[C@@H]2C)cc1, CCN1[C@H](C(=O)NCc2ccccc2)[C@@H](CO)[C@@H]2Cn3c(ccc(-c4ccncc4)c3=O)[C@@H]21, C[C@@H]1CN([C@H](C)CO)C(=O)c2cc(N(C)C)ccc2O[C@H]1CN(C)S(=O)(=O)c1ccccc1, Cc1ccc(S(=O)(=O)N(C)C[C@H]2Oc3ccc(NC(=O)Cn4cnnn4)cc3CC(=O)N([C@@H](C)CO)C[C@H]2C)cc1, C[C@@H]1CN([C@H](C)CO)S(=O)(=O)c2ccc(/C=C/c3ccccc3)cc2O[C@@H]1CN(C)C(=O)c1ccc2c(c1)OCO2, COc1ccc(S(=O)(=O)Nc2ccc3c(c2)C(=O)N([C@@H](C)CO)C[C@@H](C)[C@@H](CN(C)Cc2ccc(C(F)(F)F)cc2)OCCCC[C@H](C)O3)cc1, O=C(C[C@H]1CC[C@H]2[C@@H](COC[C@@H](O)CN2S(=O)(=O)c2ccccc2)O1)Nc1ccc(-c2ccccc2)cc1, C[C@@H]1CN([C@@H](C)CO)C(=O)c2cccc(NS(=O)(=O)c3ccc(F)cc3)c2O[C@H]1CN(C)C(=O)Nc1ccccc1, Cc1noc(C)c1NC(=O)Nc1cccc2c1O[C@@H](CN(C)Cc1ccc(Oc3ccccc3)cc1)[C@@H](C)CN([C@H](C)CO)C2=O, COc1cccc(S(=O)(=O)N(C)C[C@@H]2Oc3cc(C4=CCCCC4)ccc3S(=O)(=O)N([C@@H](C)CO)C[C@H]2C)c1, Cc1ccccc1S(=O)(=O)N[C@H]1CC[C@@H](CCn2cc(Cc3ccccc3)nn2)O[C@H]1CO, C/C=C/c1ccc([C@@H]2[C@@H](CO)N(C(C)=O)[C@H]2CN(C(=O)COC)C(C)C)cc1, CCCC#Cc1ccc2c(c1)O[C@@H](CN(C)C(=O)c1cnccn1)[C@@H](C)CN([C@@H](C)CO)S2(=O)=O, C[C@H](CO)N1C[C@H](C)[C@@H](CN(C)C(=O)Cc2ccccc2)OCc2ccccc2-c2c(n(C)c3ccccc23)C1=O, C[C@H](CO)N1C[C@H](C)[C@H](CN(C)Cc2ccc(Cl)c(Cl)c2)Oc2ccc(NC(=O)CCCCCC(=O)Nc3ccccc3N)cc2C1=O, Cc1ccccc1S(=O)(=O)N1CCCCN2[C@H](CO)[C@@H](c3ccc(-c4ccccc4)cc3)[C@@H]2C1, C[C@H]1CN([C@@H](C)CO)C(=O)Cc2cc(NC(=O)CCCCCC(=O)Nc3ccccc3N)ccc2O[C@@H]1CN(C)Cc1ccc(Oc2ccccc2)cc1, COc1ccc(S(=O)(=O)Nc2ccc3c(c2)C(=O)N([C@H](C)CO)C[C@@H](C)[C@H](CN(C)Cc2ccc(C(F)(F)F)cc2)OCCCC[C@@H](C)O3)cc1, Cc1noc(C)c1NC(=O)N(C)C[C@H]1OCCCC[C@@H](C)Oc2ccc(NS(=O)(=O)c3c(C)noc3C)cc2C(=O)N([C@H](C)CO)C[C@@H]1C, O=C(NC1CCCC1)[C@H]1[C@H](CO)[C@H]2Cn3c(ccc(-c4ccncc4)c3=O)[C@H]2N1CCc1ccccc1, Cc1noc(C)c1NC(=O)Nc1ccc2c(c1)C(=O)N([C@H](C)CO)C[C@H](C)[C@@H](CN(C)C(=O)Nc1ccc(C(F)(F)F)cc1)OCCCC[C@H](C)O2, CCCC#Cc1ccc(CC[C@H]2O[C@H]3CC[C@@H](CO)O[C@H]3C[C@H]2NS(=O)(=O)c2ccccc2)cc1, O=C(CCN1CCCCC1)N[C@H]1CC[C@@H](CCn2cc(-c3ccc(F)cc3)nn2)O[C@H]1CO, CO[C@H]1CN(C)C(=O)c2cc(NS(=O)(=O)c3ccc(Oc4ccccc4)cc3)ccc2OC[C@H](C)NC[C@H]1C, O=C(NCC[C@@H]1CC[C@H](NS(=O)(=O)c2cccc(F)c2)[C@H](CO)O1)C1CCOCC1, COc1ccc(S(=O)(=O)Nc2ccc3c(c2)CC(=O)N([C@@H](C)CO)C[C@H](C)[C@H](CN(C)Cc2ccc(Oc4ccccc4)cc2)O3)cc1, CNC[C@@H]1Oc2ccc(NC(=O)Nc3ccc(F)cc3)cc2CC(=O)N([C@H](C)CO)C[C@@H]1C, CC(C)CC#Cc1ccc2c(c1)O[C@@H](CN(C)Cc1ccccc1F)[C@H](C)CN([C@H](C)CO)S2(=O)=O, COc1cccc(S(=O)(=O)N(C)C[C@H]2Oc3cc(C4=CCCCC4)ccc3S(=O)(=O)N([C@H](C)CO)C[C@H]2C)c1, CCCC#Cc1ccc([C@H]2[C@H](CO)N3CCCCN(S(=O)(=O)Cc4ccccc4)C[C@@H]23)cc1, C[C@@H]1CCCCO[C@H](CN(C)Cc2ccc(C(=O)O)cc2)[C@H](C)CN([C@H](C)CO)C(=O)c2cc(NS(=O)(=O)c3cccs3)ccc2O1, O=C(NCC[C@@H]1CC[C@@H](NC(=O)C2CC2)[C@@H](CO)O1)c1cc(Cl)cc(Cl)c1, Cc1cccc(-c2ccc([C@H]3[C@H]4CN(S(=O)(=O)c5cccc(F)c5)CC(=O)N4[C@H]3CO)cc2)c1, C[C@H]1CCCCO[C@@H](CN(C)Cc2ccc(C(F)(F)F)cc2)[C@@H](C)CN([C@@H](C)CO)C(=O)c2cc(NS(=O)(=O)c3ccc(F)cc3)ccc2O1, C[C@@H]1CCCCO[C@H](CN(C)Cc2ccc(C(F)(F)F)cc2)[C@@H](C)CN([C@@H](C)CO)C(=O)c2cc(NS(=O)(=O)c3ccc(F)cc3)ccc2O1, C[C@@H]1CCCCO[C@@H](CN(C)C(=O)Cc2ccccc2)[C@@H](C)CN([C@@H](C)CO)C(=O)c2cc(NC(=O)Nc3ccc(F)cc3)ccc2O1
